Experimental data reported in PubChem BioAssay AID651813 (National Center for Advancing Translational Sciences (NCATS), 2012).
Out of some 2,100 compounds screened, about 1,100 (52%) were called active. Roughly 27% stayed inconclusive and do not appear here. So high a share suggests a set chosen from earlier hits. The list shows a part of the results. A number with no mark means an inactive call. Calls follow the shape of the dose curve; as a rule, active = well fitted inhibition curve with a large enough effect; inconclusive = small, poorly fitted or top-dose-only effect; inactive = no such curve, though single readings can be large or run the other way.
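Also: hits raise yellow fluorescence by blocking Vif-driven A3G-eYFP degradation; nearly all actives have a fitted effect of over 70% in size.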
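For max response in this document: max response given as percent of control signal.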
Potency is read from the fitted curve at half-maximal effect.

Each molecule was assayed against DNA dC->dU-editing enzyme APOBEC-3G (Homo sapiens) (UniProt Q9HC16) (assay: qHTS for inhibitors of Vif-A3G interactions: Cherry picks counterscreen). Conditions: HeLa A3G-eYFP + Vif (tagged APOBEC3G with the HIV-1 protein that degrades it), eYFP fluorescence, 24 h.
Chain of DNA dC->dU-editing enzyme APOBEC-3G (Homo sapiens) (Q9HC16 whole entry, looked up): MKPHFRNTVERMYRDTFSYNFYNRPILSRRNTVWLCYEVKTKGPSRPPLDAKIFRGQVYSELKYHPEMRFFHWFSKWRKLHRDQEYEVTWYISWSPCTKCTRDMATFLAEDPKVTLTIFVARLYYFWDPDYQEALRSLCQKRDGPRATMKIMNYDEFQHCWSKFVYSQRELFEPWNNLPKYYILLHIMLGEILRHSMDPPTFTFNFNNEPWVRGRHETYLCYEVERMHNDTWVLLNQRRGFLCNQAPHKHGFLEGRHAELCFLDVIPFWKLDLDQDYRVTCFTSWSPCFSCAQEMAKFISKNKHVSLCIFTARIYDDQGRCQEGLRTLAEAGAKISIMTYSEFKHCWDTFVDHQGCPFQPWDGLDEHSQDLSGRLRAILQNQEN
Procedure, shortened: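 HeLa cells stably expressing A3G-eYFP and Vif were treated for 24 h at 37 deg C with compounds at several concentrations; yellow fluorescence (Ex 488 nm, Em 500-530 nm) read by Acumen Explorer, MG132 as positive control.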
With `Cc1ccccc1NC(=O)c1ccc2c(c1)c(C)c(C)n2Cc1ccccc1` the Potency was 2.91 µM (active). `CCCn1c(CN2CCN(C(=O)OCC)CC2)nc2cc(NC(=O)C(C)C)ccc21` was tested, and the Potency was 11.2 µM (active). For `COc1ccc(C2C(C#N)=C(N)Oc3c2ccc2cccnc32)cc1OC` (configuration not stated), the Potency was 1.77 µM (active). With `COc1cc(Cn2c3ccc(NC(=O)CCc4ccccc4)cc3c(=O)n2C)ccc1F` the Potency was 3.53 µM (active). In the case of `COc1cccc2nccc(/C=C/c3ccc(N(C)C)cc3)c12`, the Potency is reported as 18.4 µM (active). With `C=CCNC(=S)N/N=C(\C)c1ccc(OC)cc1` the max response was -1.31%. For `COc1cc(C2c3cc4c(cc3OC(C)(N3CCCC3)C2C)OCO4)cc(OC)c1OC` (configuration not stated), the Potency was 0.994 µM (active). For `CC(C)n1cc(/C=C/c2cc[n+](C)cc2)c2ccccc21`, the Potency was 3.53 µM (active). `COc1ccc(/C=C2\Oc3cc(OC(=O)N4CCOCC4)ccc3C2=O)c(OC)c1` showed a max response of -18.4%. `COc1cc(/C=C2\C(=N)N3N=C(S(C)(=O)=O)SC3=NC2=O)ccc1OC(=O)c1ccco1` gave a max response of 53.1%. With `COc1ccc2[nH]c(C(=O)N/N=C/c3ccc(OC)c(O)c3)cc2c1` the Potency was 4.44 µM (active). `COc1ccc(OC)c(-c2cc(-c3cccnc3)nc(N)c2C#N)c1` was tested, and the Potency was 5.59 µM (active). Work on `CCCCCCc1cc2cc(-c3nnc(-c4ccccc4O)o3)c(=O)oc2cc1O` yielded a max response of 54.5%. In the case of `CN(C)c1ccc(/C=C2/C[N+](C)(C)C/C(=C/c3ccc(N(C)C)cc3)C2=O)cc1`, the Potency is reported as 8.2 µM (active). `O=c1c(Cl)c2oc3ccccc3nc-2c2ccccc12` was tested, and the Potency was 10.3 µM (active). With `CN(C)c1ccc2ccc3cccc4ccc1c2c34` the Potency was 13 µM (active). For `CCCn1c(SCC(=O)Nc2ccccc2OC)nnc1-c1ccco1`, the Potency was 17.7 µM (active). Work on `C=CCN1C(=O)c2ccc(C(=O)N(CC(C)C)c3c(N)n(CCCC)c(=O)[nH]c3=O)cc2C1=O` yielded a max response of 1.27%. In the case of `COc1cc(NC(=O)C2=C(N3CCOCC3)/C(=C\c3ccc(N(C)C)cc3)CCC2)cc(OC)c1OC`, the Potency is reported as 3.53 µM (active). For `Cc1cc(N/N=C/c2ccc([N+](=O)[O-])o2)nc2ccccc12`, the Potency was 23.1 µM (active). For `O=C(CN1C(=O)CSc2ncccc21)Nc1cccc(Cl)c1`, the Potency was 23.1 µM (active). `Cc1c(/C=N\NC(=O)c2cc3ccccc3o2)c2ccccc2n1C` was tested, and the Potency was 3.96 µM (active). With `CCN(CC)CCCNc1ccc2ncn3c4ccc(O)cc4c(=O)c1c23` the Potency was 23.1 µM (active). For `CN1CCc2c(sc(NC(=O)CSc3ccc(F)cc3)c2-c2nc3ccccc3s2)C1`, the Potency was 2.59 µM (active). `C[C@]12CCC[C@H](O1)c1c(cc3c(c1O)C(=O)c1c(O)cc(O)cc1C3=O)O2` was tested, and the Potency was 16.4 µM (active). `c1ccc2c(CCc3c[nH]c4ccccc34)ccnc2c1` was tested, and the Potency was 16.4 µM (active). `COc1ccc2c(Cl)c(C(=O)N/N=C3\CCCC(=O)C3)sc2c1` was tested, and the Potency was 12.5 µM (active). Work on `O=C(COc1ccccc1-c1ccccc1)NN=C1CCCC1` yielded a max response of -18.6%. With `CCc1cccc2c(C(O)c3c[nH]c4ccccc34)c[nH]c12` (configuration not stated) the Potency was 20.6 µM (active). For `COc1ccc(C(=S)N2CCN(c3cccc(Cl)c3)CC2)c(OC)c1`, the Potency was 3.53 µM (active). With `CN(C)c1ccc(/C=C2\Cc3ccccc3C2=O)cc1` the Potency was 2.59 µM (active). With `Cc1cccc(CN2C(=O)N/C(=C/c3ccc(C)s3)C2=O)c1` the Potency was 6.27 µM (active). `CN(C)c1ccc(/C=C/c2ccnc3ccc(-c4ccccc4)cc23)cc1` was tested, and the Potency was 5.8 µM (active). With `Nc1c(C(=O)c2ccccc2)sc2snc(SCC(=O)c3ccccc3)c12` the Potency was 14 µM (active). For `Cc1cc(NC(=O)Nc2nnc(N(C)Cc3ccccc3)s2)ccc1Br`, the max response was 20.9%. Work on `COc1ccc(OC)c(NC(=O)Cn2cnc3onc(-c4ccc(Cl)cc4)c3c2=O)c1` yielded a max response of 9.98%. With `Cc1cc2nc3s/c(=C/c4ccc(-c5ccccc5C(=O)O)o4)c(=O)n3c2cc1C` the Potency was 23.1 µM (active). For `COC(=O)c1ccc(Cl)cc1NC(=O)N1CC=C(c2c[nH]c3ccccc23)CC1`, the Potency was 23.1 µM (active). For `C/C(=N\NC(=O)C(C)n1nc(C)c([N+](=O)[O-])c1C)c1ccccc1O` (configuration not stated), the max response was 3.13%. `COc1ccccc1NS(=O)(=O)c1cc([N+](=O)[O-])ccc1N/N=C/c1sc(N2CCOCC2)nc1-c1ccccc1` was tested, and the Potency was 0.58 µM (active). In the case of `COc1ccccc1Nc1cc2cc(Br)ccc2c(=O)[nH]1`, the Potency is reported as 15.8 µM (active). `CC(=O)Nc1cccc(-c2ccnc3c2CC(C(=O)NCc2cccs2)O3)c1` (configuration not stated) was tested, and the Potency was 2.23 µM (active). For `COc1ccc(NC(=S)NN(C)C(=S)Nc2ccc(OC)cc2)cc1`, the Potency was 6.27 µM (active). For `CCCN1CCc2c(sc(NC(=O)c3ccc(S(=O)(=O)N(C)c4ccccc4)cc3)c2C(=O)NC)C1`, the Potency was 18.4 µM (active). For `CNC(=S)N/N=C/c1ccc(N2CCOCC2)s1`, the max response was 10.6%. `CCOc1cc(/C=C2\CCC/C(=C\c3cc(Cl)c(O)c(OCC)c3)C2=O)cc(Cl)c1O` was tested, and the Potency was 17.7 µM (active). In the case of `CC(C)N1CCc2c(sc(NC(=O)c3cc4cc([N+](=O)[O-])ccc4s3)c2C(N)=O)C1`, the Potency is reported as 23.1 µM (active). For `Cc1cnc(NC(=O)CC(C)c2ccccc2)s1` (configuration not stated), the Potency was 5.59 µM (active). With `CN(C)c1ccc(/C=C2\Oc3ccc(C#Cc4cccc(N)c4)cc3C2=O)cc1` the Potency was 17.7 µM (active). In the case of `N#C/C(=C/c1ccc(N2CCCCCC2)o1)c1cccc(F)c1`, the Potency is reported as 4.61 µM (active). For `COc1ccc2nc(NC(=O)Nc3ccccc3OC)sc2c1`, the Potency was 4.44 µM (active). With `COc1ccc(OC)c(C2CC(=O)c3c([nH]c(C(=O)OCC4CCCO4)c3C)C2)c1` (configuration not stated) the Potency was 5.59 µM (active). `O=C(NC(=S)Nc1ccc(-c2ccccc2)cc1)c1ccccc1` gave a max response of 2.13%. `Cc1ccc(O)c(Nc2c3ccccc3nc3ccccc23)c1` gave a max response of 10.9%. In the case of `Cc1cc(C)c2cc3c(N)c(C(=O)Nc4c(C)[nH]c(=O)[nH]c4=O)sc3nc2c1`, the Potency is reported as 11.6 µM (active). `COc1ccccc1N1CCN(C(=O)c2cc(=O)c3cc(C)cc(C)c3o2)CC1` was tested, and the Potency was 0.158 µM (active). For `CCOC(=O)N1CCN(c2c(NCc3ccc(F)cc3)c(=O)c2=O)CC1`, the Potency was 14 µM (active). For `N#CC(=Cc1ccccn1)c1nc(-c2ccc(Cl)cc2)cs1`, the Potency was 6.27 µM (active). For `N#CCC(=O)N/N=C/c1ccc(N2N=C(c3ccccc3)CC2c2ccccc2)cc1` (configuration not stated), the Potency was 16.4 µM (active). `CCN1C(=O)/C(=C/C=C2\N(CC)c3cc(S(=O)(=O)N(C)C)ccc3N2c2ccccc2)SC1=S` was tested, and the Potency was 1.12 µM (active). In the case of `O=C(CSc1n[nH]c(-c2ccccn2)n1)Nc1ccc(Cl)cc1`, the max response is reported as 17.5%. With `CN(C)c1ccc(/C=C(/C#N)C(=O)Nc2nc3c(s2)CCN(Cc2ccccc2)C3)cc1` the Potency was 0.444 µM (active). With `Cc1ccc(S(=O)(=O)CCSc2nc(C)cc(C(F)(F)F)c2C#N)cc1` the Potency was 17.7 µM (active). With `CCOc1ccc(S(=O)(=O)NCc2ccccn2)cc1NC(=O)c1ccccc1` the Potency was 3.96 µM (active). In the case of `C/C(=N\NC(N)=S)C12CC3CC(CC(C3)C1)C2`, the max response is reported as 27.9%. `CCOC(=O)c1c(C)sc(-c2c(-c3ccccc3)[nH]c3[nH]c(=O)[nH]c(=O)c23)c1O` was tested, and the Potency was 18.4 µM (active). `CC(=O)/C(N=Nc1cc(C)ccc1O)=C(\C)O` was tested, and the Potency was 20.6 µM (active). With `CCCCn1c(N)c(N(CC(C)C)C(=O)Cc2ccc(S(=O)(=O)N3CCOCC3)s2)c(=O)[nH]c1=O` the Potency was 18.4 µM (active). For `N#CC(C#N)=C1C=C2C=C(N3CCOCC3)CCC2CC1` (configuration not stated), the max response was 51.3%. In the case of `Cc1c(Cl)cccc1-c1ccc(/C=C(\C#N)c2nc3ccccc3[nH]2)o1`, the Potency is reported as 10.3 µM (active). For `COc1cccc(N2CCN(Cc3nc4scc(-c5ccccc5)c4c(=O)[nH]3)CC2)c1`, the Potency was 12.5 µM (active). Molecule `NC(=S)N/N=C/c1cccc(O)c1O` has a max response of 3.32%. With `O=C(C(=O)N1CCN(c2ccccc2Cl)CC1)c1c[nH]c2ccccc12` the max response was -13.1%. In the case of `CC(=O)c1c(C)oc2c1cc(NS(=O)(=O)c1ccc(Br)cc1)c1ccccc12`, the Potency is reported as 1.64 µM (active). `Cn1c(/C=C/c2ccc([N+](=O)[O-])o2)nc2ccccc2c1=O` was tested, and the Potency was 14.6 µM (active). For `Cc1cc(NC(=O)CSc2nc3c(C)cccc3cc2C#N)no1`, the Potency was 4.11 µM (active). In the case of `CCSC1=N/C(=C\C=C2/Oc3ccccc3N2CC)C(=O)S1`, the Potency is reported as 8.2 µM (active). In the case of `O=C1CC(c2ccccc2)Cc2[nH]c(=O)c(-c3nc(-c4cccc(Cl)c4)cs3)cc21` (configuration not stated), the Potency is reported as 2.59 µM (active). `CCC(C)Sc1ccc(-c2nc3cc(C)ccn3c2NC2CCCCC2)cc1` (configuration not stated) gave a max response of 26.9%. In the case of `Cc1ccc(CNC(=O)Cc2ccc(-n3cccc3)cc2)cc1`, the Potency is reported as 1.98 µM (active). For `O=C1OCC2=C1C(c1ccc3c(c1)OCO3)c1cc3c(cc1O2)OCO3` (configuration not stated), the Potency was 2.23 µM (active). With `C=CCNc1nc2cc(-c3cccc(Cl)c3)sc2c(=O)n1C` the Potency was 14 µM (active). For `CN(/N=C/c1ccc(-c2ccc([N+](=O)[O-])cc2)o1)c1ccccc1`, the Potency was 1.16 µM (active). With `O=C(O)CSc1c2ccccc2cc2ccccc12` the max response was -3.73%. `COc1cc2c(cc1OC)CN(C(=O)/C=C/c1cccs1)CC2` was tested, and the Potency was 1.25 µM (active). Work on `Cc1c(NC(=O)c2csc3c2CCCC3)c(=O)n(-c2ccccc2)n1C` yielded a max response of -8.09%. In the case of `CCc1ccc2nc(SCC(=O)Nc3ccccc3N3CCOCC3)c(C#N)cc2c1`, the Potency is reported as 1.64 µM (active). With `Cc1cc(C)nc(NC(=S)Nc2cccc(Cl)c2Cl)c1` the max response was 1.24%. For `CN(C)c1ccc(/C=C/c2ccnc3ccc(Br)cc23)cc1`, the Potency was 2.06 µM (active). `NC(=O)c1cccc(-c2ccnc3c2CC(C(=O)NCc2ccco2)O3)c1` (configuration not stated) was tested, and the Potency was 17.7 µM (active). With `CCOc1ccccc1C1CC(=O)NC2=C1C(=O)CCC2` (configuration not stated) the Potency was 12.5 µM (active). In the case of `CCCOc1ccccc1C1CC(=O)NC2=C1C(=O)CCC2` (configuration not stated), the Potency is reported as 6.27 µM (active).
